Screening results as filed in PubChem BioAssay.
Hits are enriched below; roughly 1.6% of the tested compounds scored in any of these assays.
CR mimetic SO: reduction of superoxide in aged yeast, primary screen, HTS | 330,000 compounds, 0.18% hits | AID 2690, 2010 | superoxide response (% of plate mean), % at 10 µM | S. cerevisiae aged cells, superoxide DHE fluorescence; hits give low values;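 active = superoxide response under a set limit, about three screen SD below normal, cut at about 65% in these data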;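 note: yeast aged for seven days with compound at 30 °C before DHE staining; 100% = average MFI of all compound-treated wells on the plate with controls excluded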
GRK2 aptamer HTS: compounds blocking aptamer binding on GRK2 – biochemical, human GRK2, bead flow cytometry, HTS, primary screen; FAM-aptamer displacement from GRK2; 330,000 compounds, 0.59% hits; AID 488847, 2010; inhibition of aptamer binding, % at 10 µM; Beta-adrenergic receptor kinase 1 (Homo sapiens), P25098;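 active = inhibition of aptamer binding above 40%, roughly 3 SD of noise, on plates passing a quality check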;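 note: median bead fluorescence of bound FAM aptamer so fluorescent compounds give negative values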
ATG4B inhibitor: ATG4B protease inhibitors, primary screen, biochemical, fluorescence, uHTS | Cysteine protease ATG4B (Homo sapiens), Q9Y4P1 | ATG4B cleavage of LC3-PLA2, NBD-HPC fluorescence, 1 h | inhibition, % at 8.33 µM | 340,000 compounds, 0.51% hits | AID 504462, 2011; in the data active = inhibition above about 40%
Target sequence (Q9Y4P1 whole entry, looked up): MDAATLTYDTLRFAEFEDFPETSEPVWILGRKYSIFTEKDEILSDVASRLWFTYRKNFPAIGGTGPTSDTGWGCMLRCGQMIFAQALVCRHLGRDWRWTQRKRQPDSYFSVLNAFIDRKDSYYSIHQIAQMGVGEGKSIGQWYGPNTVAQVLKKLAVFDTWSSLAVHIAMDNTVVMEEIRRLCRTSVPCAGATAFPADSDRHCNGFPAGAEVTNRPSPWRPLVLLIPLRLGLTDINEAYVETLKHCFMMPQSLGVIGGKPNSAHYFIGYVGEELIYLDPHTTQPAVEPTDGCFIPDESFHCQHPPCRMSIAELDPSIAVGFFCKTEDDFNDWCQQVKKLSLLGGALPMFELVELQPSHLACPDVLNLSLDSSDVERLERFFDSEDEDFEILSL
Efflux pump mplx: inhibitors of Candida efflux pumps in yeast, primary screen, S. cerevisiae, Nile Red, multiplex; S. cerevisiae Candida pump triplex; inhibition, % at 10 µM; 330,000 compounds, 0.44% hits;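 active = plate passing quality check with inhibition over a set limit, or well fluorescence over plate mean plus 4 SD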;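 note: Nile Red retained in pooled yeast measured as flow cytometry median fluorescence; 0% = buffer negative control and 100% = Enniatin B positive control; higher means more Nile Red kept so more efflux inhibition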
Yeast cmpd fluor: compound fluorescence in yeast efflux pump counter-screen; shares compounds with Efflux pump mplx; S. cerevisiae AD/pABC3, flow cytometry; fluorescence ratio to DMSO, % at 10 µM; 1,700 compounds, 4% hits; AID 588517;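 active = fluorescence ratio to DMSO above its plate's cutoff, the plate mean ratio plus 5 SD, cut at about 210% in these data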;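 note: unstained yeast with no Nile Red so the signal is compound autofluorescence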
CaMdr1 efflux inh: inhibitors of Candida albicans Mdr1 efflux, confirmation, flow cytometry, singleplex, Cherry Pick1 set. shares compounds with Efflux pump mplx. S. cerevisiae AD/CaMDR1, Nile Red efflux. inhibition, % at 10 µM. 1,700 compounds, 1% hits; in the data active = inhibition above about 26%;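 note: 0% = DMSO vehicle and 100% = reference inhibitor; higher means more Nile Red retained so more efflux inhibition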
Cdr2 pump inh: inhibitors of Candida albicans Cdr2 efflux pump, confirmation, S. cerevisiae AD/CaCDR2, flow cytometry, cherry pick 1, singleplex; shares compounds with Efflux pump mplx; Nile Red retention; Nile Red retention ratio vs DMSO, % at 10 µM; 1,700 compounds, 4% hits; in the data active = Nile Red retention ratio vs DMSO above about 190%;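 note: higher ratio means more blocking of Cdr2 efflux of the dye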
Cdr1 pump inh: inhibitors of Candida albicans Cdr1 efflux pump, confirmation, S. cerevisiae AD/CaCDR1, flow cytometry, cherry pick 1, singleplex | shares compounds with Efflux pump mplx | Nile Red efflux | inhibition, % at 10 µM | 1,700 compounds, 1% hits | AID 588522, 2011;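 active = inhibition above the screen-wide mean plus twice its standard deviation, cut at about 32% in these data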
Starred values were filed as active, the others as inactive; . = not tested or not shown.

SMILES	CR mimetic SO	GRK2 aptamer HTS	ATG4B inhibitor	Efflux pump mplx	Yeast cmpd fluor	CaMdr1 efflux inh	Cdr2 pump inh	Cdr1 pump inh
COc1ccc(NC2CC(=O)N(c3cccc([N+](=O)[O-])c3)C2=O)cc1 (configuration not stated)	100	1	-11	0	.	.	.	.
COc1cccc(CN(C)C(=O)Cc2ccc(OC)c(S(=O)(=O)N3CCOCC3)c2)c1	98	3	-11	0	.	.	.	.
Cn1cnc([N+](=O)[O-])c1Oc1cccc2ccccc12	78	0	9	1.1*	103	0	114	0
COc1ccc2nc(C)cc(Sc3nc4ccccc4s3)c2c1	86	0	-1	1.0*	89	0	98	0
O=C(c1ccccc1)C1Oc2ccccc2C2CC(c3cccs3)=NN12 (configuration not stated)	94	0	3	1.5*	120	0	117	0
CC(=O)c1c(N2CCN(C)CC2)[nH]c(-c2ccccc2)nc1=S	107	1	-20	1.5*	103	0	152	0
CCCC(=O)Nc1cccc(C(=O)Nc2ccccc2OCC)c1	93	0	.	0	.	.	.	.
Cc1ccccc1COC(=O)CCC1=NS(=O)(=O)c2ccccc2N1	82	1	0	0	.	.	.	.
O=C(C1CCN(c2ncnc3c2nc2n3CCCCC2)CC1)N1CCCCC1	94	2	0	0	.	.	.	.
CCN1/C(=C2/SC(=S)N(NC(C)=O)C2=O)Sc2ccccc21	100	0	0	0.8*	100	0	96	0
COc1ccc(Br)cc1/C=c1\sc2nc(-c3ccco3)nn2c1=O	116	0	33	1.1*	107	0	109	0
O=C(CSc1nnc(-c2ccccc2O)n1Cc1ccccc1)NNC(=O)c1ccccc1O	94	0	0	29*	91	0	97	0
Cc1cccc(C(CC(=O)NCc2ccco2)c2ccccc2)c1O (configuration not stated)	87	10	2	0	.	.	.	.
CCCSc1nnc(-c2c[nH]c3ccccc23)n1C	131	0	3	0.5*	80	0	93	0
O=C(O)C(Cc1c[nH]c2ccccc12)NS(=O)(=O)c1cccc2nsnc12 (configuration not stated)	131	6	-12	24*	79	0	95	0
COCCN1C(=O)/C(=C/c2ccc(N3CCCC3)cc2C)SC1=S	114	0	2	2.2*	318*	1	129	0
COc1cc(OC)cc(C(=O)Nc2cccc(-c3ccc(N4CCOCC4)nn3)c2)c1	97	5	-13	0	.	.	.	.
CCCNC(=S)N1CCC(C(=O)c2ccc3c(c2)OCCO3)CC1	115	0	-2	0	.	.	.	.
CC(=O)N/C(=N\c1nc(C)cc(C)n1)Nc1ccccc1Cl	.	.	5	.	.	.	.	.
CC(=O)Nc1cccc(NC(=O)c2cc(-c3cccnc3)nc3ccc(Br)cc23)c1	73	2	-19	0	.	.	.	.
Cc1ccc(NC(=O)c2cc(S(=O)(=O)N3CCOCC3)c(Br)s2)cc1	97	0	-14	0	.	.	.	.
COc1ccc(NC(=O)Cn2cc(S(=O)(=O)Cc3ccccc3)c3ccccc32)c(OC)c1	108	2	-3	9.6*	105	0	99	0
CN(C)CC/C=C1/c2ccccc2Sc2ccc(Cl)cc21	91	0	23	0	97	0	94	0
NC(=O)C1c2ccccc2Oc2ccccc21	100	0	-4	4.9*	99	0	100	0
CCOc1ccccc1NC(=S)NC1CC2CCC1C2 (configuration not stated)	133	2	6	1.1*	102	0	108	0
SMILES	CR mimetic SO	GRK2 aptamer HTS	ATG4B inhibitor	Efflux pump mplx	Yeast cmpd fluor	CaMdr1 efflux inh	Cdr2 pump inh	Cdr1 pump inh
COc1ccc(CCCc2nnc(SCC(=O)Nc3cc(C)c(C)cc3Br)o2)cc1	117	2	9	0.8*	103	-1	108	0
Cc1ccnc(N2CCCC(C(=O)Nc3cccc(C)c3C)C2)n1 (configuration not stated)	100	1	-2	0	.	.	.	.
CC1=C(C)CC(C(=O)NC2CCCC2)C(C(=O)O)C1 (configuration not stated)	.	.	1	.	.	.	.	.
CN(C)c1ccc(/C=C/C(=O)c2c(O)c3ccccc3oc2=O)cc1	96	0	-5	1.4*	182	2	223*	1
O=C(CSc1nc2ccccc2c(=O)[nH]1)Nc1ccc(N2CCOCC2)c(Cl)c1	97	1	-5	0	.	.	.	.
O=C(Cc1ccc(Cl)cc1)c1c[nH]c(C(=O)NCCCn2ccnc2)c1	81	0	1	0.6*	99	0	85	0
COc1ccccc1NC(=O)CCNS(=O)(=O)c1ccc2c(c1)CC(C)N2C(=O)C1CC1 (configuration not stated)	105	1	-6	0	.	.	.	.
Cc1c(/C=N/NC(=O)c2cc(Br)ccc2O)c(=O)n(C)c(=O)n1C	98	0	-11	0.5*	105	1	102	0
COc1ccc(CC(=O)Nc2cc(S(=O)(=O)N3CCOCC3)ccc2N2CCCC2)c(OC)c1	.	.	-1	.	.	.	.	.
O=C(Nc1ccccc1Cl)c1ccccc1Oc1ccc(C(F)(F)F)cc1[N+](=O)[O-]	106	1	5	0.4*	107	0	101	0
CCN(CC)c1ccc(/C=c2\sc3nnc(-c4ccccc4Cl)n3c2=O)cc1	104	0	-6	0.7*	271*	1	175	1
CC1=C(C(=O)OC2CCCCC2)C(c2ccccc2Br)NC(=O)N1 (configuration not stated)	103	0	3	0	.	.	.	.
CC1CC(C)C(=NNC(N)=O)C(C(O)CC2CCC(=O)NC2=O)C1 (configuration not stated)	.	.	-12	.	.	.	.	.
